High-throughput results as filed in PubChem.
An excerpt weighted towards active compounds, which were near 3.5% of everything screened.
TEAD-YAP block – TEAD-YAP interaction inhibition. inhibition, % at 9.12 µM. HEK-TIYL cells, TEAD-Gal4/YAP UAS-luciferase luminescence. 640,000 compounds, 1.4% hits; in the data active = inhibition above about 32%;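 also: 0% = median of test compound wells and 100% = reference inhibitor wells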
MITF primary – blocks human microphthalmia-associated transcription factor | AID 1259374 | inhibition, % at 2.6 µM | AlphaScreen MITF homodimerization, bead proximity signal | O75030 | 650,000 compounds, 0.91% hits; in the data active = inhibition above about 50%;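 also: 0% = vehicle wells with protein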
GPR151 activ – activators of human GPR151; 650,000 compounds, 1% hits; Q8TDV0; activation, % at 11.2 µM; AID 1508602; PathHunter beta-arrestin GPR151 cells, luminescence; in the data active = activation above about 4.9%;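 also: 0% = median of compound wells and 100% = cells with positive control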
FBW7 activator – human FBW7 E3 ligase activation, primary screen; AID 1259310; normalized activity (activation), % at 26.1 µM; AlphaScreen FBW7–phospho-cyclin E peptide binding, activator screen; 650,000 compounds, 0.13% hits; in the data active = normalized activity above about 1.9%;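 also: purified mutant Fbw7 with reduced substrate affinity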
GPR151 conf act – confirmation of human GPR151 activators | activation, % at 11.2 µM | AID 1508609 | 6,700 tested, under 10 active | GPR151 PathHunter beta-arrestin cells, luminescence, 90 min; % of EA-reagent control over plate median | shares compounds with GPR151 activ;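 active = mean percent activation across replicates above the confirmation screen cutoff of 4.91%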
GPR119 ag – activates human GPR119 in a GPR151 counter-screen; shares compounds with GPR151 activ; activation, % at 11.2 µM; GPR119 PathHunter beta-arrestin cells, luminescence, 90 min; 0 = compound-well median, 100 = enzyme-acceptor control; AID 1508611; 6,700 compounds, 0.3% hits;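 active = mean percent activation in the counterscreen above 29.09%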;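 also: counterscreen on off-target GPR119 to flag nonselective hits from the GPR151 activator screen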
Target sequence (Q8TDV5 whole entry, looked up): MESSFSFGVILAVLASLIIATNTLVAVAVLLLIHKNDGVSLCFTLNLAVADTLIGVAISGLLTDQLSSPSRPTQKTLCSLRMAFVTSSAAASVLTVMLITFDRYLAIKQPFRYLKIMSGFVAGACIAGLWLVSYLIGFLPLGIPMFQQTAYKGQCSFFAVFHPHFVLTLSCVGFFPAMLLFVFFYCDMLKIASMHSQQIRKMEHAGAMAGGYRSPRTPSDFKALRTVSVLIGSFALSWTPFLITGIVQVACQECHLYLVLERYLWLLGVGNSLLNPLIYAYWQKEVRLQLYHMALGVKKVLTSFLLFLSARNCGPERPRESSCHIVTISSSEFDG
* hit, by the source's call; · = no result shown.

SMILES | TEAD-YAP block | MITF primary | GPR151 activ | FBW7 activator | GPR151 conf act | GPR119 ag
O=C(Cc1cccc(C(F)(F)F)c1)Nc1ccccc1 | 10 | -19 | 1 | 0 | · | ·
Cc1cc(Br)cc(C)c1OCC(=O)NCC1CCCO1 (stereo not drawn) | -13 | 2 | 0 | 0 | · | ·
Cc1cc(C)c(S(=O)(=O)NCCc2ccc(S(N)(=O)=O)cc2)c(C)c1 | 12 | 4 | 7.1* | 0 | 1 | 11
c1coc(Cn2nnnc2CN2CCN(C3CCCC3)CC2)c1 | -2 | -1 | 1 | 0 | · | ·
CN1CCN(C(=O)c2cc(S(=O)(=O)N3CCCCC3)c[nH]2)CC1 | -5 | 7 | 5.3* | 0 | 1 | -4
COc1ccc(-c2cc(C(F)(F)F)n3nc(C(=O)NCc4cccs4)cc3n2)cc1OC | -1 | 0 | 7.2* | 0 | 0 | 12
Cc1oc(-c2ccccc2Cl)nc1CSCC(=O)NC1CCCC1 | -4 | 6 | 2 | 0 | · | ·
COc1cccc(NC(=O)CSc2cn(CC(=O)N3CCC(C)CC3)c3ccccc23)c1 | -1 | 15 | 5.1* | 0 | 1 | 3
CC1CCCCN1C(=O)c1cc2nc(-c3ccc(Br)cc3)cc(C(F)(F)F)n2n1 (stereo not drawn) | -5 | 3 | 0 | 0 | · | ·
CC(=O)c1ccc(OCCCC(=O)NNC(=O)c2ccccc2)cc1 | -36 | -8 | -1 | 0 | · | ·
CCOC(=O)C1CCCN(C(=O)c2cc(S(=O)(=O)N3CCOCC3)cn2C)C1 (stereo not drawn) | -1 | 5 | 9.2* | 0 | 0 | 3
COc1cccc(CNC(=O)C2CCCc3sc(NC(=O)c4ccccc4)nc32)c1 (stereo not drawn) | -4 | 9 | 5.2* | 0 | 0 | 5
Cc1ccc(-c2ccc(OCCN3CCOCC3)nc2)cc1 | -23 | 17 | 1 | 0 | · | ·
COc1ccc(C(=O)NC(=S)Nc2ccccc2O)cc1 | -31 | -10 | 6.8* | 0 | 0 | -3
CCc1[nH]n2c(=O)c(Cl)c(C)nc2c1-c1cccs1 | 8 | 2 | 7.3* | 0 | 0 | 7
CNc1ccc(/C=C/C(=O)c2ccc(S(=O)(=O)NCc3ccco3)cc2)cc1[N+](=O)[O-] | -5 | -6 | 5.6* | 0 | -1 | -2
COc1ccc(-c2cc(NCCCN3CCCC3=O)ncn2)cc1 | -11 | -3 | 0 | 0 | · | ·
Cc1cc(C)cc(N=C2NC(=O)/C(=C/c3ccc(OCc4ccc(Br)cc4)cc3)S2)c1 | 2 | -2 | 5.7* | 0 | 0 | 11
CCCOc1ccccc1OCCOCCN1CCN(C)CC1 | -1 | 11 | 0 | 0 | · | ·
COc1ccc(CNC(=O)CCCn2cccc2)cc1 | -15 | 8 | 8.2* | 0 | 2 | 6
COc1cc(N=Cc2c(O)[nH]c3ccccc23)cc(OC)c1 | 19 | 5 | -1 | 0 | · | ·
O=C(Nc1cc(Cl)c(Cl)cc1Cl)c1cnc2n(c1=O)CCS2 | 11 | -7 | 7.7* | 0 | 0 | 9
COc1ccc(CC(=O)Nc2ccc3c(c2)OCCO3)cc1OC | 1 | 11 | 0 | 0 | · | ·
Cc1nn(C)c(C)c1S(=O)(=O)N1CCCC(C(=O)NC(C)c2ccccc2)C1 (stereo not drawn) | 5 | 2 | 0 | 0 | · | ·
Cc1ccc(S(=O)(=O)Nc2ccc(S(=O)(=O)N3CC(C)CC(C)C3)cc2)cc1 (stereo not drawn) | 1 | -4 | 0 | 0 | · | ·
SMILES | TEAD-YAP block | MITF primary | GPR151 activ | FBW7 activator | GPR151 conf act | GPR119 ag
c1ccc(Cc2c[nH]c3ccccc23)cc1 | 16 | 6 | 5.3* | 0 | -1 | 5
CN(C)/N=C/c1ccc(OC(=O)c2ccccn2)cc1 | -5 | 43 | -2 | 0 | · | ·
COc1ccccc1NC(=S)NCCN1CCOCC1 | 8 | 12 | 0 | 0 | · | ·
Cc1ccc(-c2cc(C(=O)Nc3cccnc3)c3cc(Br)ccc3n2)o1 | -2 | -5 | 6.5* | 0 | -1 | -11
CCOC(=O)C1=C(c2ccccc2)N=c2s/c(=C\c3cccc(O)c3)c(=O)n2C1c1cc(C(C)C)c(OC)cc1C (stereo not drawn) | 4 | -4 | -1 | 1 | · | ·
CC(=O)c1ccc(NC(=O)Cn2cnc3c(cnn3-c3ccc(C)cc3C)c2=O)cc1 | 0 | 10 | 0 | 0 | · | ·
COc1cccc(NC(=O)c2ccc(-c3ccsc3)nc2N2CCOCC2)c1 | -10 | 3 | 9.3* | 0 | 1 | 4
O=C(Nc1c2c(nn1-c1ccc(F)cc1)CS(=O)(=O)C2)C1(c2ccc(Cl)cc2)CCCC1 | -13 | -16 | 5.1* | 0 | 0 | 6
COc1ccc(S(=O)(=O)N(CC(=O)NCc2cccnc2)C2CCCCC2)cc1OC | 5 | 2 | 5.2* | 0 | 0 | 2
Brc1cccc(CN2CCC(N3CCCCC3)CC2)c1 | -5 | -10 | 0 | 0 | · | ·
Nc1c(Cl)cc(Cl)cc1C(=O)OCC(=O)N1CCCC1 | -6 | 4 | 7.5* | 0 | 2 | 5
CCN1CCN(CC(O)COC(c2ccccc2)c2ccccc2)CC1 (stereo not drawn) | 1 | -20 | 2 | 0 | · | ·
Cc1ccc(OCCCN2CCCC2)c([N+](=O)[O-])c1 | 0 | 38 | 0 | 0 | · | ·
Cc1ccc(-n2nc3c(c2NC(=O)c2cc(C)cc(C)c2)CS(=O)(=O)C3)cc1 | -1 | -15 | 0 | 0 | · | ·
COc1cccc(/C=N/NC(=O)CNc2cccc(Cl)c2)c1O | 17 | 12 | 7.2* | 0 | -1 | -13
O=c1c2ccccc2cnn1CCOc1ccc(Cl)cc1 | -40 | -4 | 4.9* | 0 | 0 | -4
O=C(NCCc1ccccc1)C(F)(F)C(F)F | 0 | 6 | 19* | 0 | 0 | 1
CC1CCc2c(sc(NS(=O)(=O)c3ccc(Cl)cc3)c2C(N)=O)C1 (stereo not drawn) | 6 | 20 | 0 | 0 | · | ·
O=C(c1ccncc1)N(c1ccc2oc(=O)sc2c1)S(=O)(=O)c1ccccc1 | 15 | 13 | 2 | 0 | · | ·
Cc1ccc(CNC(=O)C2CCN(Cc3ccc(F)cc3)CC2)cc1 | 3 | 37 | 0 | 0 | · | ·
CNC(=O)CSc1nnnn1-c1ccc2c(c1)OCO2 | 7 | 5 | -1 | 0 | · | ·
O=[N+]([O-])c1ccc(C2N(c3ccccc3)CCN2c2ccccc2)s1 | 7 | 11 | 4.9* | 0 | -1 | -2
CCN1CCN(CCOc2ccc(C(=O)c3ccccc3)cc2)CC1 | -3 | 41 | -1 | 0 | · | ·
CC1CCCC(C)N1c1nnc(NC(=O)Nc2ccc(F)cc2)s1 (stereo not drawn) | -23 | 4 | 5.3* | 0 | 0 | -12
